Experimental data taken from PubChem BioAssay (EPA / NIEHS).
Active and inactive are the calls of the source. How the source made its calls: active means hit-call score of the fitted dose curve at least 0.9, where 1 is the maximum; inactive means score below 0.9.

Columns and labels:
[1] = ATG_CRE_CIS: Attagene CIS-FACTORIAL HepG2 Assay for human cAMP Responsive Element (CRE) binding protein 3 (AID 2282926); settings: HepG2 CRE cis-reporter, Attagene multiplexed mRNA; actives raise or lower the signal
Method in brief: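 Multiplexed transcription-unit reporters transfected into HepG2; 24 h dosing; RT-PCR/capillary electrophoresis fluorescence read-out; bidirectional fit vs DMSO.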

[2] = target: CCAAT/enhancer-binding protein beta (Homo sapiens) (UniProt P17676); assay: ATG_C_EBP_CIS: Attagene CIS-FACTORIAL HepG2 Assay for human CCAAT/Enhancer Binding Protein (C/EBP) beta (AID 2282927); settings: HepG2 Attagene cis-factorial transcription factor reporter; actives raise or lower the signal
Chain of CCAAT/enhancer-binding protein beta (Homo sapiens) (P17676 whole entry, looked up): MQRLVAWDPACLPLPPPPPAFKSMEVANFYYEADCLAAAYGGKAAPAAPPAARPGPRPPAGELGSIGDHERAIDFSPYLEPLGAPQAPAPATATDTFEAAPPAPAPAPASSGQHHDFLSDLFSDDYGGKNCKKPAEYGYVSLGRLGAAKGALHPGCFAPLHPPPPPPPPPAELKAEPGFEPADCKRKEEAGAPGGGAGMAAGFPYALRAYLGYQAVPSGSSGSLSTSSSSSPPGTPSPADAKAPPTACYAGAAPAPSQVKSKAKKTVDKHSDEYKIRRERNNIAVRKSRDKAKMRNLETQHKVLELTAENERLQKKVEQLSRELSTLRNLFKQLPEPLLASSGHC
Method in brief: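 Transiently transfected HepG2 (MRTU library, endogenous TF-driven promoters); 24 h dosing; total RNA → oligo(dT) RT → PCR → 6-FAM primer extension → HpaI digest → CE; fit bidirectionally vs DMSO.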

[3] = ATG_CMV_CIS: Attagene CIS-FACTORIAL HepG2 Assay for human CMV (Internal Marker) (AID 2282928); settings: HepG2 CMV promoter reporter, transcription factor profiling; actives raise or lower the signal;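 further: endpoint acts as a background internal control marker rather than a target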
Method in brief: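 Cell system: HepG2, transiently transfected multiple reporter units under cis promoters. Exposure: 24 h. Detection: RT-PCR, FAM labeling, HpaI digestion, capillary electrophoresis. Analysis: bidirectional, DMSO baseline.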

[4] = ATG_DR4_LXR_CIS: Attagene CIS-FACTORIAL HepG2 Assay for human Liver X Receptor (LXR), DR4 submotif (AID 2282929); settings: HepG2 Attagene DR4 cis-reporter, mRNA transcription; actives raise or lower the signal
Method in brief: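 Cells were transfected with multiple reporter transcription units, exposed to chemicals for 24 hours, then lysed for RNA. Reporter mRNA induction was measured by RT-PCR with capillary electrophoresis detection and fitted in both directions relative to DMSO.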

[5] = target: Aryl hydrocarbon receptor (Homo sapiens) (UniProt P35869); assay: ATG_Ahr_CIS: Attagene CIS-FACTORIAL HepG2 Assay for human Aryl Hydrocarbon Receptor (Ahr) (AID 2282930); settings: HepG2 AhR cis-factorial reporter transcription; actives raise or lower the signal
Chain of Aryl hydrocarbon receptor (Homo sapiens) (P35869 whole entry, looked up): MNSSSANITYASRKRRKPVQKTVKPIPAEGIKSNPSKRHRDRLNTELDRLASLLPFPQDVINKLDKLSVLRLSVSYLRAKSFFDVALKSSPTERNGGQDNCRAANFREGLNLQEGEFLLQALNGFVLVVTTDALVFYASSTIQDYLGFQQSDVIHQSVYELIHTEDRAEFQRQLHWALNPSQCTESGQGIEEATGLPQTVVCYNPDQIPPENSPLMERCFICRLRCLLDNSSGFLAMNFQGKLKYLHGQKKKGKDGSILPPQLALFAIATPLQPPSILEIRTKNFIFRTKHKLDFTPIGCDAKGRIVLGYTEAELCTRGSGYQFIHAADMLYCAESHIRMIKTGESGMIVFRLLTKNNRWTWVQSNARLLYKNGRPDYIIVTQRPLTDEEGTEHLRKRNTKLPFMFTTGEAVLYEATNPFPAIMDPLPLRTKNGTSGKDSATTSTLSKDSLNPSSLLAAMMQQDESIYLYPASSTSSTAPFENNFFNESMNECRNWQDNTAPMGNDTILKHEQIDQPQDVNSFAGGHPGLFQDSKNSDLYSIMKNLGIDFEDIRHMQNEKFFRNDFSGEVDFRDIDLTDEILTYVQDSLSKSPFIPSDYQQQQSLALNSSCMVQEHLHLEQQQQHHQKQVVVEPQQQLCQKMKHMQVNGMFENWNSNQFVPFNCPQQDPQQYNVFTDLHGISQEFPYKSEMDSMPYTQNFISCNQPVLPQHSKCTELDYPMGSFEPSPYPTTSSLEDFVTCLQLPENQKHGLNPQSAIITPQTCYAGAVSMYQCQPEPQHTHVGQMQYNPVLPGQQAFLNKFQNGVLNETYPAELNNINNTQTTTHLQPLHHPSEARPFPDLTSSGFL
Method in brief: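 Read-out: reporter mRNA quantified by RT-PCR with fluorescent primer extension and capillary electrophoresis. Human HepG2 liver cells carried transfected cis-promoter reporter units and were exposed to chemical for 24 h; gain or loss fitted relative to DMSO.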

[6] = ATG_AP_1_CIS: Attagene CIS-FACTORIAL HepG2 Assay for human Activator Protein 1 (AP-1) (AID 2282931); settings: HepG2 Attagene cis-factorial AP-1 reporter mRNA; actives raise or lower the signal
Method in brief: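 Endogenous transcription-factor activity in human HepG2 liver cells is read through a cis-promoter reporter transcript, sampled 24 h after dosing. Detection uses RT-PCR with capillary electrophoresis; values come from bidirectional fitting relative to DMSO.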

[7] = ATG_AP_2_CIS: Attagene CIS-FACTORIAL HepG2 Assay for human Activator Protein 2 (AP-2) (AID 2282932); settings: HepG2 AP-2 cis-reporter, Attagene transcription factor profiling; actives raise or lower the signal
Method in brief: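 Multiplexed mRNA reporter assay in HepG2: cis-regulated units report endogenous factor activity after 24 h treatment. Fluorescence from capillary electrophoresis of RT-PCR products gives the signal, with DMSO as baseline.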

[8] = target: Retinoic acid receptor alpha (Homo sapiens) (UniProt P10276); assay: ATG_DR5_RAR_CIS: Attagene CIS-FACTORIAL HepG2 Assay for human Retinoic Acid Receptor Alpha (RARE), DR5 submotif (AID 2282934); settings: HepG2 Attagene cis-factorial RARE DR5 reporter, mRNA; actives raise or lower the signal
Chain of Retinoic acid receptor alpha (Homo sapiens) (P10276 whole entry, looked up): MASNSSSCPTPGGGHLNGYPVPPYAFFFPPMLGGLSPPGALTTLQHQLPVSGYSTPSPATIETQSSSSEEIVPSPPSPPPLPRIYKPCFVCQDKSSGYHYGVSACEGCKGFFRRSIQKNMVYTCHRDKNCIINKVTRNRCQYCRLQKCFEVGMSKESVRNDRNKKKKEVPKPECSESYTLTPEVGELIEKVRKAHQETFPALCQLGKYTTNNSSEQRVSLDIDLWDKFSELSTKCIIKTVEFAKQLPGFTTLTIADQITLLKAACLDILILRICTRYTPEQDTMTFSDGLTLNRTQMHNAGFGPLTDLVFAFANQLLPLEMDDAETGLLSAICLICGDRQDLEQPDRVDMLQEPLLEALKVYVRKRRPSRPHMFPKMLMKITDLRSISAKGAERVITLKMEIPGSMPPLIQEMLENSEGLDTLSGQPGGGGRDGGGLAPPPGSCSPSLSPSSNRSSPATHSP
Method in brief: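 Read-out: DR5-driven reporter transcript measured by RT-PCR, 6-FAM primer extension, HpaI digest and capillary electrophoresis. Human HepG2 liver cells carry transiently transfected cis-element reporter constructs; dosing lasts 24 h. Gain or loss of signal fitted against DMSO baseline.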

[9] = target: Transcription factor E2F1 (Homo sapiens) (UniProt Q01094); assay: ATG_E2F_CIS: Attagene CIS-FACTORIAL HepG2 Assay for human E2F Transcription Factor 1 (AID 2282935); settings: HepG2 Attagene cis-reporter, E2F reporter RNA transcripts; actives raise or lower the signal
Chain of Transcription factor E2F1 (Homo sapiens) (Q01094 whole entry, looked up): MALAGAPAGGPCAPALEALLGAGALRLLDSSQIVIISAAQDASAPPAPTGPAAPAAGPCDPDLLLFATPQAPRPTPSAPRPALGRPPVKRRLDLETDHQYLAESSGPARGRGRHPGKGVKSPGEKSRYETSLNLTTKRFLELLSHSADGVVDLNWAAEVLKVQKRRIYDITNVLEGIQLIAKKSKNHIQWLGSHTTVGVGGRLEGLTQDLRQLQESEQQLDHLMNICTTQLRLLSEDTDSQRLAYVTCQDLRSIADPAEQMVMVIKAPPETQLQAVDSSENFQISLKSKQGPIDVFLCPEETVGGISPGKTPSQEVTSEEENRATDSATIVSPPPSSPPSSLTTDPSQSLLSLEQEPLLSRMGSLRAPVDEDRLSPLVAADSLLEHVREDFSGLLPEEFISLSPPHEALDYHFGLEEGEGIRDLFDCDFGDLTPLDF
Method in brief: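 Measures reporter transcript levels via RT-PCR with capillary electrophoresis detection in HepG2 cells harboring cis-regulated reporter units; 24 h post-dose; bidirectional curve fitting with DMSO as baseline.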

[10] = ATG_E_Box_CIS: Attagene CIS-FACTORIAL HepG2 Assay for human Enhancer Box (E-box) (AID 2282936); settings: HepG2 E-box cis-reporter transcription, actives raise or lower the signal
Method in brief: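 First, HepG2 cells receive multiple cis-regulated reporter constructs by transient transfection. Next, chemicals are applied for 24 h. Finally, reporter mRNA is quantified via RT-PCR and capillary electrophoresis, with DMSO as baseline.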

[11] = ATG_M_61_CIS: Attagene CIS-FACTORIAL HepG2 Assay for M61 Transcription Factor (Internal Marker) (AID 2282937); settings: HepG2 Attagene CIS-FACTORIAL M61 internal marker reporter; actives raise or lower the signal
Method in brief: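 Cells were transfected with reporter units under cis-regulatory promoters, treated with chemicals for 24 h, then lysed for RNA. Reporter transcripts were quantified by RT-PCR and capillary electrophoresis, and activity was fitted bidirectionally against DMSO.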

[12] = ATG_M_19_CIS: Attagene CIS-FACTORIAL HepG2 Assay for M19 Transcription Factor (Internal Marker) (AID 2282939); settings: HepG2 Attagene CIS-FACTORIAL M19 internal marker reporter; actives raise or lower the signal
Method in brief: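 Chemical-treated HepG2 (24 h) with MRTU constructs; reporter transcripts detected by fluorescent RT-PCR fragment analysis on capillary electrophoresis. Internal background marker, DMSO as baseline.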

[13] = ATG_ERE_CIS: Attagene CIS-FACTORIAL HepG2 Assay for Estrogen Response Element (ERE) (AID 2282940); settings: HepG2 ERE cis-reporter, Attagene RNA transcript; actives raise or lower the signal
Method in brief: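 Human liver cells (HepG2) bearing transiently transfected, promoter-regulated reporter units were exposed 24 h. Reporter mRNA induction was detected by capillary electrophoresis of labelled RT-PCR products and fitted bidirectionally to DMSO.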

[14] = ATG_Ets_CIS: Attagene CIS-FACTORIAL HepG2 Assay for human Erythroblast Transformation Specific (ETS) (AID 2282941); settings: HepG2 ETS cis-reporter transcription, actives raise or lower the signal
Method in brief: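 After transient cis-reporter transfection, HepG2 cells receive test chemical for 24 h. Reporter mRNA levels, measured by RT-PCR and capillary electrophoresis fluorescence, are analysed bidirectionally relative to the DMSO baseline.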

[15] = target: Hepatocyte nuclear factor 3-beta (Homo sapiens) (UniProt Q9Y261); assay: ATG_FoxA2_CIS: Attagene CIS-FACTORIAL HepG2 Assay for human Forkhead box A2 (FOXA2) (AID 2282942); settings: HepG2 cis-reporter transcription factor activity, 24 h; actives raise or lower the signal
Chain of Hepatocyte nuclear factor 3-beta (Homo sapiens) (Q9Y261 whole entry, looked up): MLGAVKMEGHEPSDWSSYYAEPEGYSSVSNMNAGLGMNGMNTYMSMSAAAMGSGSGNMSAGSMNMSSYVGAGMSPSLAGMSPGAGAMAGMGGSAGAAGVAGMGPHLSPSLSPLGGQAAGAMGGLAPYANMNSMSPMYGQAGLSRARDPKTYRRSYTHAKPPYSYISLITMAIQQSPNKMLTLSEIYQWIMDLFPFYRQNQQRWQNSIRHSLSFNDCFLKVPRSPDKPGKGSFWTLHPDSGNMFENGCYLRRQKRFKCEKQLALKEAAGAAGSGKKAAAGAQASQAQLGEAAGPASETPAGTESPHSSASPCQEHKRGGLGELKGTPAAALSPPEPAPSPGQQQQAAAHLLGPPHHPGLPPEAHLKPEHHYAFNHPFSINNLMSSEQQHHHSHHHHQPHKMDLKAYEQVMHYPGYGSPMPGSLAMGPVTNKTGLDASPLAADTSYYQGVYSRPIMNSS
Method in brief: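 Endogenous transcription factor activity was read in HepG2 cells carrying transiently transfected cis-promoter reporter units. After 24 h dosing, reporter mRNA was quantified by RT-PCR and capillary electrophoresis, and values fitted bidirectionally versus DMSO.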

[16] = ATG_FoxO_CIS: Attagene CIS-FACTORIAL HepG2 Assay for human Forkhead box O (FoxO) (AID 2282943); settings: HepG2 Attagene cis-reporter, FoxO element, mRNA; actives raise or lower the signal
Method in brief: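 Read-out: fluorescence of 6-FAM-labelled reporter cDNA fragments resolved by capillary electrophoresis. Transiently transfected HepG2 cells were dosed for 24 h; activity fitted in both directions relative to DMSO controls.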

[17] = ATG_GATA_CIS: Attagene CIS-FACTORIAL HepG2 Assay for human GATA Binding Protein (AID 2282944); settings: HepG2 GATA cis-element reporter, Attagene multiplex mRNA; actives raise or lower the signal
Method in brief: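 Transfected cis-reporter HepG2 cells were treated with chemicals for 24 hours. Total RNA was then converted to cDNA, amplified with reporter-specific primers and analysed by fluorescent capillary electrophoresis, using DMSO-treated wells as baseline.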

[18] = ATG_EGR_CIS: Attagene CIS-FACTORIAL HepG2 Assay for human Early Growth Response 1 (EGR1) (AID 2282938); settings: HepG2 Attagene CIS-FACTORIAL EGR reporter mRNA; actives raise or lower the signal
Method in brief: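 Endogenous TF activity in HepG2 liver cells was gauged through cis-promoter reporter constructs transiently transfected. After 24 h dosing, reporter mRNA was quantified by RT-PCR and capillary electrophoresis, and curves fitted in both directions versus DMSO.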

[19] = ATG_BRE_CIS: Attagene CIS-FACTORIAL HepG2 Assay for human Bone Morphogenetic Protein (BMP) Response Element (BRE) (AID 2282933); settings: HepG2 BMP response element reporter, Attagene transcription factor profiling; actives raise or lower the signal
Method in brief: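 A HepG2 multiplex reporter system measured inducible reporter mRNA 24 h post-dosing. Detection: RT-PCR, 6-FAM primer extension, HpaI digestion, capillary electrophoresis. Activity fitted bidirectionally relative to DMSO.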

Measured: AC50

CCN(CC)c1ccc(N=Nc2ccccc2)cc1
active: [5] 5680 nM | [6] 72700 nM | [10] 20900 nM | [15] 26900 nM
not listed: [18] | [19]
inactive: all other assays above

CO[Si](C)(CCC(F)(F)C(F)(F)C(F)(F)C(F)(F)C(F)(F)C(F)(F)F)OC
not listed: [7] | [15] | [19]
inactive: all other assays above

CC(C)=CCCC(C)O (configuration not stated)
inactive: all assays above

N#CCCOCCC#N
not listed: [4] | [8] | [15] | [18]
inactive: all other assays above

CCN=C1C=CC(=C(c2ccc(N(CC)CC)cc2)c2ccc(N(CC)CC)cc2)c2ccccc21
inactive: [8] | [9] | [11] | [12] | [13] | [14] | [15] | [16] | [17]
active: [1] 1170 nM | [2] 33.4 nM | [3] 905 nM | [4] 655 nM | [5] 48.2 nM | [6] 191 nM | [7] 3680 nM | [19] 68.8 nM | [10] 2010 nM | [18] 780 nM

CN(C(=O)C(F)(F)C(F)(F)C(F)(F)F)[Si](C)(C)C
not listed: [15] | [18] | [19]
inactive: all other assays above

C[Si](Cl)(Cl)CCC(F)(F)C(F)(F)C(F)(F)C(F)(F)C(F)(F)C(F)(F)F
not listed: [7]
inactive: all other assays above

CCc1ccc(C)nc1
not listed: [4] | [7] | [15] | [18]
inactive: all other assays above

CCCCCCCCCCCCC[N+](C)(C)Cc1ccccc1
not listed: [4] | [7] | [15] | [19]
inactive: all other assays above

O=c1cccc[nH]1
not listed: [4] | [7] | [18]
inactive: all other assays above

OCCC(O)CO (configuration not stated)
not listed: [19]
inactive: all other assays above

COCCC(=O)OC
not listed: [4] | [19]
inactive: all other assays above

CC1=CCC(=O)O1
not listed: [4] | [7] | [18]
inactive: all other assays above

CCN(CC)c1ccc2c(c1)Oc1cc(N(CC)CC)ccc1C21OC(=O)c2ccccc21
active: [5] 7410 nM
not listed: [15]
inactive: all other assays above

CCCCCCCCCCCCCC[P+](CCCC)(CCCC)CCCC
active: [1] 758 nM | [19] 745 nM
not listed: [7] | [8]
inactive: all other assays above
